Consider 14 molecules from PubChem BioAssay.

Molecules are shown by their SMILES. Active and inactive are the calls of the source.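 How the source made its calls, unless noted: active means NADPH fluorescence slope more negative than the mean of all samples by about 3 SD, 99.7% confidence; inactive means the rest.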

A short description of assay [1]: inhibitors of TNFa-induced NFkB p65 translocation, primary screen, imaging, HUVEC, MLSMR starter and 10KST1 sets (AID 438;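 active means inhibition above 20% together with a positive visual image hit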;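 further: compound added about 3h40 before a 20 min TNFalpha stimulation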;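 on inhibition: signal is the nuclear over cytoplasmic p65 intensity ratio per well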). The note with it: HUVEC TNFa-induced p65 nuclear translocation; cell count: measured here: nuclei count (cytotoxicity indicator), at 2.08 µM; inhibition: at 2 µM, stronger effect = higher value, 0% TNFa-plus-vehicle, 100% no-TNFa wells.
Assay [2] can be described thus: reduction of polyQ htt aggregates in cells – imaging, exon1htt(103Q)mCFP cells, high-content imaging, primary screen (AID 483;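 active means visual image review flags a hit and inhibition of aggregation exceeds 20%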;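 further: compound exposure lasted 3 days before fixation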;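 on nuclei count: percent of the per-plate median nuclei count of sample wells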). Particulars: exon1htt(103Q)mCFP cell line, aggregate imaging, at 2 µM; inhibition of aggregation: stronger effect = higher value; nuclei count: measured here: cell count, toxicity.
Assay [3] is described as follows: endothelial E-selectin expression blockers – imaging, HUVEC, immunofluorescence, MLSMR starter and 10KST1 sets, primary screen (AID 487;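 active means visually confirmed hit in the image check and inhibition above 20%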;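 on inhibition: signal is fraction of cell area covered by stained E-selectin grains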;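 on nuclei count: 100% = median nuclei count of all wells on the same plate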). The note with it: HUVEC TNFalpha-induced E-selectin immunofluorescence imaging, at 2 µM; inhibition: stronger effect = higher value; nuclei count: measured here: cell number, toxicity.
In assay [4] the target is Voltage-gated potassium channel subunit beta-2 (Rattus norvegicus) (UniProt P62483). Put plainly: inhibitors of rat Kvbeta2 reductase activity – biochemical, NADPH fluorescence, primary screen (AID 622;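 active means fluorescence slope higher than the sample average by over 3 SD, cut at about -0.22 in these data, passing the limit was not always enough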;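 further: slope of raw intensity against log time taken from 70 to 1610 s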). Particulars: recombinant KvBeta, 4-cyanobenzaldehyde reduction, at 10 µM, stronger effect = higher value.
The target is the same in assay [5]. Put plainly: enhancers of rat Kvbeta2 NADPH turnover – biochemical, NADPH fluorescence, primary screen (AID 623).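 Further: fluorescence intensity change per second fitted from 20 to 320 s.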 Particulars: Recombinant KvBeta, NADPH fluorescence decrease slope, 10 min; at 10 µM; stronger effect = lower value.
Assay [6] deals with Alpha-2C adrenergic receptor (Homo sapiens) (UniProt P18825). Put plainly: compounds altering alpha2C-coupled GIRK flux – cell-based, HEK293 alpha2C/GIRK1/2, thallium flux, primary screen (AID 624;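 active means fluorescence slope after compound addition differing from the mean of all screened samples at 99.7% confidence, in either direction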;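 further: slope of fluorescence ratio to pre-addition baseline per second over 15 to 24 s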). The note with it: thallium flux BTC fluorescence, at 10 µM, actives lie on both sides.
A short description of assay [7]: blockers of RIG-like receptor reporter activation – cell-based, Sendai virus stimulus, luciferase, 10K MLSCN set, TLR/RLR signaling modifier project, primary screen (AID 602276;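 active means inhibition at or above 50% at 10 µM; inactive means inhibition below 50%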;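 further: firefly luciferase from ISG56 promoter only with Renilla not read in this screen; 0% = Sendai virus plus DMSO and 100% = medium plus DMSO without virus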). The note with it: HEK293 RL24 IRF3 luciferase reporter, at 10 µM, stronger effect = higher value. (In general: In a reporter assay the amount or activity of a reporter protein is the signal.)
Assay [8] in a line: TLR3 IRF3 reporter activation blockers – cell-based, poly I:C stimulus, luciferase, 10K MLSCN set, primary screen (AID 602277;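 active means inhibition of the reporter signal at or above 50%; inactive means inhibition below 50%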). The note with it: HEK293-TLR3 RL24 IRF3 luciferase reporter, at 10 µM, stronger effect = higher value.

Chain of Voltage-gated potassium channel subunit beta-2 (Rattus norvegicus) (P62483 whole entry, looked up): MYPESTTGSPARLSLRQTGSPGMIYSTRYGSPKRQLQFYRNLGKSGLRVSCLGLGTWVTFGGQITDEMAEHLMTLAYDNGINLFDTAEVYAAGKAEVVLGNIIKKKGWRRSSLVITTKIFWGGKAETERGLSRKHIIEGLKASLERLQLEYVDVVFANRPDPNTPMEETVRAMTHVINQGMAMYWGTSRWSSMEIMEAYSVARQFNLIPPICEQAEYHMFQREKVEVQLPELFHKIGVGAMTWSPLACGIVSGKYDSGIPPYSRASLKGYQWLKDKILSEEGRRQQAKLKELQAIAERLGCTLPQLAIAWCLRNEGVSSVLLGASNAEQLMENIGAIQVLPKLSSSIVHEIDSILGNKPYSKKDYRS
Chain of Alpha-2C adrenergic receptor (Homo sapiens) (P18825 whole entry, looked up): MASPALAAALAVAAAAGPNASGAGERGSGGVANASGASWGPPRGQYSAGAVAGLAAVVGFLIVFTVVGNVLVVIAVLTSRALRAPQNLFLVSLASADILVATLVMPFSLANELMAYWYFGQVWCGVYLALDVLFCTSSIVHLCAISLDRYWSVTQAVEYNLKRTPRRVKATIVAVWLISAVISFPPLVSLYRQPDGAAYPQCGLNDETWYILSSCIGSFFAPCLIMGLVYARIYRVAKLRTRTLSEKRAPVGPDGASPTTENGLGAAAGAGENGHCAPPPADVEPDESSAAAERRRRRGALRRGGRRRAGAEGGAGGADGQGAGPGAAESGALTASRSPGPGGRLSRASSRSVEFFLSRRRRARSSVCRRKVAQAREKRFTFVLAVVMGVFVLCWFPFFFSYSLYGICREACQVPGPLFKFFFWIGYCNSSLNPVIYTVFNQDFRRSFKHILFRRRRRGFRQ

On to `O=C(Cn1ncc2c1-c1ccccc1OC2)Nc1ccc(Cl)cn1`, for which the cell count in assay [1] turned out to be 462. In addition, the inhibition – broadly, the drop in the measured response relative to a control, in per cent – is -2.9% (inactive) in assay [1], -55% (inactive) in assay [3], 9.19% (inactive) in assay [7] and 29.8% (inactive) in assay [8]. In assay [2], the inhibition of aggregation is -7.1% (inactive). Besides, the nuclei count was 114% in assay [2] and 116% in assay [3]. Also, the fluorescence slope in assay [4] was -0.573 (inactive). Moreover, the NADPH fluorescence slope in assay [5] was -3.2e-05 (inactive). Besides, in assay [6], the slope is 0.00703 (inactive).

On to `Cc1cccc(N(CC(=O)Nc2ccc(CC#N)cc2)S(C)(=O)=O)c1`, for which, in assay [1], the cell count was 487. In addition, the inhibition in assay [1] was -15.7% (inactive); in assay [3], -87.9% (inactive); in assay [7] it was 16.7% (inactive); in assay [8] it was 28.7% (inactive). The inhibition of aggregation in assay [2] was -17.9% (inactive). The nuclei count in assay [2] was 106%; in assay [3], 109%. Also, the fluorescence slope in assay [4] was -0.483 (inactive). For the same molecule, the NADPH fluorescence slope in assay [5] is -2.6e-05 (inactive). Moreover, the slope in assay [6] is 0.00518 (inactive).

As to `CCN1CCN(C(=O)c2cn(CC)c3ccc(S(=O)(=O)N(C)C)cc3c2=O)CC1`, the cell count in assay [1] was determined as 639. Besides, the inhibition in assay [1] was 1.3% (inactive); in assay [3], -30% (inactive); in assay [7], 7.55% (inactive); in assay [8], 20.6% (inactive). In assay [2], the inhibition of aggregation was 12.4% (inactive). Also, the nuclei count in assay [2] is 100%; in assay [3], 107%. Further, in assay [4], the fluorescence slope was -0.59 (inactive). For the same molecule, the NADPH fluorescence slope in assay [5] was -3.2e-05 (inactive). The slope in assay [6] was 0.00681 (inactive).

With `COc1ccc(OC)c2[nH]c(=O)c(CCNC(=O)CC(C)C)cc12`, the cell count in assay [1] is 325. The inhibition in assay [1] was -12.8% (inactive); in assay [3], 62.7% (active); in assay [7], -1.86% (inactive); in assay [8], 2.61% (inactive). The inhibition of aggregation in assay [2] was 2% (inactive). Also, the nuclei count in assay [2] is 91.9%; in assay [3] it was 89.8%. Besides, the fluorescence slope in assay [4] is -0.508 (inactive). Further, in assay [5], the NADPH fluorescence slope was -4.7e-05 (inactive). In addition, in assay [6], the slope is 0.00505 (inactive).

`O=C(CSc1nnnn1C1CCCC1)N1CCN(C(=O)c2ccco2)CC1`: in assay [1], the cell count was found to be 367. In addition, the inhibition was -10.3% (inactive) in assay [1], -54.2% (inactive) in assay [3], -2.14% (inactive) in assay [7] and 16.4% (inactive) in assay [8]. In addition, the inhibition of aggregation in assay [2] is 2% (inactive). Moreover, the nuclei count in assay [2] was 105%; in assay [3], 107%. Moreover, the fluorescence slope in assay [4] was -0.483 (inactive). Moreover, the NADPH fluorescence slope in assay [5] is -2.2e-05 (inactive). In addition, in assay [6], the slope was 0.00599 (inactive).

Turning to `O=C(O)c1[nH]c2ccc(Cl)cc2c1CC(=O)N1CCN(C(=O)c2ccco2)CC1`, in assay [1], the cell count amounted to 374. In addition, the inhibition was -0.5% (inactive) in assay [1], -73.3% (inactive) in assay [3], 7.71% (inactive) in assay [7] and 0.844% (inactive) in assay [8]. Also, in assay [2], the inhibition of aggregation was -8.5% (inactive). Further, the values for the nuclei count in assay [2] and in assay [3] were 99.6% and 103%, respectively. In assay [4], the fluorescence slope was -0.401 (inactive). In addition, in assay [5], the NADPH fluorescence slope was -3.1e-05 (inactive). Further, the slope in assay [6] is 0.003 (inactive).

`CN(C)CCCN1C(=O)c2oc3ccc(Cl)cc3c(=O)c2C1c1cccnc1` (centres undefined): in assay [1], the cell count was determined as 611. Further, the inhibition is -3.3% (inactive) in assay [1], -27% (inactive) in assay [3], 13.5% (inactive) in assay [7] and 39% (inactive) in assay [8]. Moreover, the inhibition of aggregation in assay [2] is -16.3% (inactive). For the same molecule, the nuclei count was 112% in assay [2] and 122% in assay [3]. The fluorescence slope in assay [4] is -0.546 (inactive). The NADPH fluorescence slope in assay [5] is -5.3e-05 (inactive). Moreover, in assay [6], the slope was 0.00766 (inactive).

As for `COC(=O)/C=c1\sc2ncnn2c1=O`, the cell count in assay [1] was found to be 286. The inhibition was -11% (inactive) in assay [1], -34.9% (inactive) in assay [3], 18.3% (inactive) in assay [7] and 26.1% (inactive) in assay [8]. Also, the inhibition of aggregation in assay [2] was 6.6% (inactive). The nuclei count in assay [2] amounted to 111%; in assay [3] it was 107%. The fluorescence slope in assay [4] is -0.624 (inactive). The NADPH fluorescence slope in assay [5] is -1.3e-05 (inactive). Besides, the slope in assay [6] is 0.00688 (inactive).

Consider `Cc1c[nH]c2cccc(OCC(O)CNC(C)(C)C)c12` (centres undefined), for which the cell count in assay [1] came to 324. For the same molecule, the inhibition in assay [1] is -1.6% (inactive); in assay [3], -4.9% (inactive); in assay [7], 12.1% (inactive); in assay [8] it was 27.1% (inactive). Besides, in assay [2], the inhibition of aggregation is 15.3% (inactive). For the same molecule, the nuclei count in assay [2] was 95.2%; in assay [3] it was 123%. The fluorescence slope in assay [4] was -0.454 (inactive). Also, the NADPH fluorescence slope in assay [5] is 1.3e-05 (inactive). The slope in assay [6] is 0.00547 (inactive).

With `O=C(NCCSCc1ccco1)Nc1cccc(Cl)c1`, the cell count in assay [1] was 502. The inhibition in assay [1] was 3.6% (inactive); in assay [3] it was -67.4% (inactive); in assay [7] it was 2.33% (inactive); in assay [8] it was -54.8% (inactive). Moreover, the inhibition of aggregation in assay [2] was -7.7% (inactive). The nuclei count in assay [2] is 99.9%; in assay [3], 115%. Besides, in assay [4], the fluorescence slope was -0.673 (inactive). Further, the NADPH fluorescence slope in assay [5] was 1.6e-05 (inactive). Also, the slope in assay [6] was 0.0115 (inactive).

Turning to `CCn1cc(C(=O)NCc2ccccc2OC)c(=O)c2cc(S(=O)(=O)N(C)C)ccc21`, in assay [1], the cell count was determined as 665. Besides, the inhibition in assay [1] is -5.5% (inactive); in assay [3], -39.5% (inactive); in assay [7], 13.2% (inactive); in assay [8], 23.7% (inactive). In addition, the inhibition of aggregation in assay [2] is 7.5% (inactive). Also, the figures for the nuclei count in assay [2] and in assay [3] were 74.5% and 113%, respectively. Also, in assay [4], the fluorescence slope was -0.425 (inactive). In addition, in assay [5], the NADPH fluorescence slope is -4e-05 (inactive). The slope in assay [6] is 0.00524 (inactive).

As for `CCOc1ccc2[nH]cc(C(=O)N3CCN(CC)CC3)c(=O)c2c1`, the cell count in assay [1] worked out at 498. Moreover, the inhibition was -16.7% (inactive) in assay [1], -18.9% (inactive) in assay [3], -17.3% (inactive) in assay [7] and -19.5% (inactive) in assay [8]. Besides, the inhibition of aggregation in assay [2] was 4.7% (inactive). Also, the values for the nuclei count in assay [2] and in assay [3] were 77.2% and 94.8%, respectively. Further, in assay [4], the fluorescence slope is -0.539 (inactive). In addition, in assay [5], the NADPH fluorescence slope is 1.9e-05 (inactive). Also, in assay [6], the slope was 0.00496 (inactive).

For the molecule `Cc1cc(=O)oc(C)c1C(=O)O`, the cell count in assay [1] came to 560. The inhibition is -13.1% (inactive) in assay [1], -3.9% (inactive) in assay [3], 9.47% (inactive) in assay [7] and 25.5% (inactive) in assay [8]. Moreover, the inhibition of aggregation in assay [2] is 20.6% (inactive). Besides, the figures for the nuclei count in assay [2] and in assay [3] were 88.5% and 114%, respectively. Besides, the fluorescence slope in assay [4] was -0.451 (inactive). The NADPH fluorescence slope in assay [5] is -0.000139 (inactive). The slope in assay [6] was 0.00558 (inactive).

As to `CCn1c(SCc2nc(-c3cccs3)no2)nnc1-c1c[nH]c2ccccc12`, the cell count in assay [1] is 296. Further, the inhibition was 3.4% (inactive) in assay [1], -1.6% (inactive) in assay [3], 10.2% (inactive) in assay [7] and 13.6% (inactive) in assay [8]. Also, the inhibition of aggregation in assay [2] is 1.2% (inactive). Further, the figures for the nuclei count in assay [2] and in assay [3] were 82.9% and 102%, respectively. For the same molecule, in assay [4], the fluorescence slope is -0.34 (inactive). Besides, the NADPH fluorescence slope in assay [5] is 1.2e-05 (inactive). For the same molecule, the slope in assay [6] was 0.0036 (inactive).
